Vaccinia Venus – qHTS for Stage-Specific Inhibitors of Vaccinia Orthopoxvirus: Venus Reporter Primary qHTS. Vaccinia virus Venus reporter expression, fluorescence. Potency, µM (titrated, usually from 36.5 µM), inactives show at the top dose activity change, negative = inhibition, hits mostly inhibitors. AID 720580, 2013. 0.46% of 330,000 active; calls by dose curve; tested in A549 cells; note: potency is the fitted concentration of half-maximal effect; % is set by controls: 0 for no effect and ±100 for the full control effect; nearly all actives have a fitted effect of over 30% in size
MARV entry inh – qHTS for inhibitors of binding or entry into cells for Marburg Virus | Marburg virus pseudotyped entry inhibition, cell reporter | Potency, µM (titrated, usually from 37.8 µM), for the others: at the highest dose activity change, negative = inhibition, most hits filed as inhibitors | 1.8% of 300,000 active; calls by dose curve; tested in HEK293 cells; note: potency is the fitted concentration of half-maximal effect; % is set by controls: 0 for no effect and ±100 for the full control effect
Cycloheximide cs – Cycloheximide Counterscreen for Small Molecule Inhibitors of Shiga Toxin; cell reporter, cycloheximide protein synthesis inhibition counterscreen; max response, %; 12% of 300,000 active; in the data active = max response mostly above about 13%, no sharp cut-off; inactive = mostly below about 14%; note: read at 38.3 µM for the half of the compounds with a filed dose; 0% is about no effect
Shiga inhibitor – A qHTS for Small Molecule Inhibitors of Shiga Toxin | Vero cells, Shiga toxin protein synthesis inhibition reporter | inhibition, % at 38.7 µM | 9.2% of 290,000 active; in the data active = inhibition mostly above about 28%, no sharp cut-off; inactive = mostly below about 43%; note: 0% is about no effect
Vaccinia mCherry – qHTS for Stage-Specific Inhibitors of Vaccinia Orthopoxvirus: mCherry Reporter Primary qHTS; 0.63% of 310,000 active; Vaccinia virus mCherry reporter infection, fluorescence; AID 720579, 2013; Potency, µM (titrated, usually from 36.5 µM), inactives show at the highest dose activity change, negative = inhibition, hits mostly inhibitors; calls by dose curve; tested in A549 cells; note: potency is the fitted concentration of half-maximal effect; % is set by controls: 0 for no effect and ±100 for the full control effect; nearly all actives have a fitted effect of over 35% in size
Lassa entry inh – qHTS for Inhibitors of binding or entry into cells for Lassa Virus. Lassa virus pseudotype entry inhibition, cell reporter. Potency, µM (top dose mostly 37.9 µM), inactives show at the top dose activity change, negative = inhibition, hits mostly inhibitors. 1.2% of 300,000 active; calls by dose curve; tested in HEK293 cells; note: potency is the fitted concentration of half-maximal effect; % is set by controls: 0 for no effect and ±100 for the full control effect; nearly all actives have a fitted effect of over 50% in size
* hit, by the source's call; i = inactive; ? = inconclusive; nt = not tested or not shown; [ ] = remark or other dose. Shown is part of a subset that was picked to be rich in hits.

SMILES | Vaccinia Venus | MARV entry inh | Cycloheximide cs | Shiga inhibitor | Vaccinia mCherry | Lassa entry inh
FC(F)(F)c1ccc(-n2cnc3ccccc32)nc1 | nt | nt | 33* | 46* | nt | nt
O=C(c1cc2cc(Br)ccc2o1)N1CCCC1 | nt | -2% | 39* | 61* | nt | 8%
COc1ccc(NC(=O)C2CCCC2)cn1 | -6% | -8%[46.1 µM] | -1 | 4 | -9% | 3%
CCOc1ccc(NC(=O)NC23CC4CC(CC(C4)C2)C3)cc1 | -29% | ? | 15* | 34 | i | 11µM*
N#Cc1ccsc1NC(=O)c1cccc(-n2cnnn2)c1 | 8% | 2%[46.1 µM] | 10* | 26 | -1% | nt
Cc1c(C(=O)Nc2ccccn2)sc2nc3n(c(=O)c12)CCC3 | nt | nt | 43* | 77* | nt | nt
CCc1c(C(=O)Nc2ccncc2)csc1C | nt | -16% | 6 | -4 | nt | -8%
Cc1nc(C#N)c(N/N=C/c2cccc(Cl)c2)o1 | ? | 12% | 36* | 54* | ? | ?
O=C(Cc1ccccc1)N1CCCC(c2nc(-c3ccc(S(=O)(=O)N4CCCC4)cc3)no2)C1 (stereo not drawn) | -3% | -23% | -2 | -8 | i | ?
CCc1cc2c(nc1CC)CCN(CCC(C)=NOC[C@@H](O)[C@H]1O[C@@H]3OC(C)(C)O[C@H]3[C@@H]1O)C2 | nt | -6%[14.2 µM] | nt | nt | nt | nt
CCOC(=O)c1sc(N(Cc2ccccc2)C(=O)COC(=O)c2cnccn2)nc1C | -4% | -12%[46.1 µM] | 6 | 69 | -3% | -13%
NC(=O)CC(NC(=O)c1ccc(Br)cc1)c1ccc(NC2CCCCCC2)c([N+](=O)[O-])c1 (stereo not drawn) | ? | nt | 12* | 16 | ? | nt
COc1ccc(C(=O)Nc2ccc3c(c2)N(C2CCCC2)C(=O)c2ccccc2S3)cc1OC | 0% | nt | nt | nt | -8% | 1.3µM*
Cc1cc(C)n(C(=O)CCC2COc3ccccc3O2)n1 (stereo not drawn) | -28% | ? | 11* | 35 | nt | 10%
N#Cc1ccccc1/C=C/C(=O)N1CCOCC1 | -10% | 30% | 1 | -4 | -14% | 10%
CCOC(=O)CCC(=O)NCc1ccc2c(c1)cc(C)n2C | nt | ? | 1 | -26 | nt | 8%
COC(=O)c1ccc(-c2noc(CN(C)CCC3CCCCO3)n2)cc1 (stereo not drawn) | -1% | 8%[46.1 µM] | 16* | 31 | -14% | -23%[46.1 µM]
COCCNC(=O)c1cnc2sc(N3CCC(C)CC3)nn2c1=O | -5% | nt | nt | nt | -1% | -1%[46.1 µM]
O=C(O)c1cccc(OCc2ccccc2Cl)c1 | nt | ? | 111* | 122* | nt | ?
CCCc1cc(C(=O)Nc2ccc(C#N)cc2)no1 | -5% | 1%[46.1 µM] | 15* | 34 | 3% | -4%
Cc1cc2c(c(=O)n1Cc1ccccc1)[C@H]1O[C@](c3ccsc3)(Cc3ccccc31)O2 | nt | -12%[14.2 µM] | nt | nt | nt | nt
Nc1nc(N)nc(-c2ccc(Cl)cc2)n1 | -10% | 15% | 29* | 25 | -14% | 8%
O=c1[nH]c2ccccc2n1CCC1CCCCC1 | nt | -18% | 47* | 23 | nt | 2%
OCCSc1ncnc2c1oc1ccccc12 | -4% | 21% | 22* | 63* | -22% | 3%
O=C(Cn1ccc2cc(S(=O)(=O)N3CCCCC3)ccc21)NCCc1ccc(Cl)cc1 | -10% | nt | nt | nt | -11% | -19%[46.1 µM]
SMILES | Vaccinia Venus | MARV entry inh | Cycloheximide cs | Shiga inhibitor | Vaccinia mCherry | Lassa entry inh
COc1cccc(C(=O)/C=C/Nc2ccc(S(=O)(=O)Nc3nc(C)cc(C)n3)cc2)c1 | 1% | 25% | 10 | -4 | i | 3%
CCCn1c2ccccc2c2cnn(CC(=O)NCCc3ccc(S(N)(=O)=O)cc3)c(=O)c21 | 6% | nt | nt | nt | 0% | 7%[46.1 µM]
COc1ccccc1N1CCN(C(=O)/C=C/c2ccc(C)cc2)CC1 | -21% | ? | 5 | 4 | -13% | 14%
COc1cc(OC)c(-c2oc3ccccc3c(=O)c2O)c(OC)c1 | ? | ? | nt | nt | ? | -22%
COc1ccc(C2c3[nH]c4ccccc4c3CCN2C(=O)c2ccc(=O)n(C)n2)c(F)c1 (stereo not drawn) | -12% | ? | 26* | 34 | ? | ?
CCCCOC(=O)c1ccc(NC(=S)NC(=O)c2ccco2)cc1 | -4% | ? | 6 | 5 | -23% | 16µM*
CC(C)(C)C(=O)Nc1ccc(-c2nc3ccc(NC(=O)C(C)(C)C)cc3[nH]2)cc1 | -14% | nt | nt | nt | i | -23%[46.1 µM]
